# Reference: publication PMC5700166
# Target: T1, GST-Nv-NF-kB (Ser allele) (Nematostella vectensis, UniProt A7UNT2 2-411)
# T1 sequence: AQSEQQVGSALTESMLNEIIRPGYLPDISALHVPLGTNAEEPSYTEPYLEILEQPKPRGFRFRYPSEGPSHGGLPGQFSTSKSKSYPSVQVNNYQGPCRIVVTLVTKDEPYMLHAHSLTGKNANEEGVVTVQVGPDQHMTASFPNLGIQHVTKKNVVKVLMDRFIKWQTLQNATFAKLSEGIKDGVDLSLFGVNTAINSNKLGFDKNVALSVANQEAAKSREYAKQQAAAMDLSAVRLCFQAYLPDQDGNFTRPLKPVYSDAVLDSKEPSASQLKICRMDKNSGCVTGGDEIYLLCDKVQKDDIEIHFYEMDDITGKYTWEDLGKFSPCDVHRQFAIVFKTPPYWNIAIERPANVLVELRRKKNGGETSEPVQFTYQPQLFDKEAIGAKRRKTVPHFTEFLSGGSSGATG
# Assay: protein-binding microarray (PBM); PBM: ~300 nM protein, 6 mM HEPES pH 7.8, 80 mM KCl, 0.5 mM EDTA, 0.5 mM EGTA, 6% glycerol, 35 ng/ul poly-dIdC, 1% milk, 1 h, room temperature; Ap Aiptasia and Nv Nematostella (sea anemones) / Co Capsaspora / Aq Amphimedon (sponge) / Dm Drosophila / Hu human; RHD is the Rel homology domain; high values mean tight binding
# Details: dsDNA, one strand shown
row,Sequence,binding signal [z-score]
1,CCGATTAACATCACACTCCCCCCTGATGTTAATCGGGTCTTGATTCGCTTGACGCTGCTG,4.56
2,CCGATTAACATCAACTCCCCCCCTGATGTTAATCGGGTCTTGATTCGCTTGACGCTGCTG,4.48
3,CCGATTAACATCAAAAAATCTCCTGATGTTAATCGGGTCTTGATTCGCTTGACGCTGCTG,1.5
4,CCGATTAACATCAGGGGGAGTACTGATGTTAATCGGGTCTTGATTCGCTTGACGCTGCTG,5.81
5,CCGATTAACATCAAAGAGTCCCCTGATGTTAATCGGGTCTTGATTCGCTTGACGCTGCTG,6.03
6,CCGATTAACATCAAAAAACCCCATGATGTTAATCGGGTCTTGATTCGCTTGACGCTGCTG,6.05
7,CCGATTAACATCAGGAGACCCCCTGATGTTAATCGGGTCTTGATTCGCTTGACGCTGCTG,2.64
8,CCGATTAACATCAAGGAACCCCCTGATGTTAATCGGGTCTTGATTCGCTTGACGCTGCTG,6.23
9,CCGATTAACATCAAAAAGCCCCGTGATGTTAATCGGGTCTTGATTCGCTTGACGCTGCTG,6.26
10,CCGATTAACATCAGGGGGGAGAATGATGTTAATCGGGTCTTGATTCGCTTGACGCTGCTG,6.04
11,CCGATTAACATCAAAAGCCCCCATGATGTTAATCGGGTCTTGATTCGCTTGACGCTGCTG,5.01
12,CCGATTAACATCAGGGGGTTATATGATGTTAATCGGGTCTTGATTCGCTTGACGCTGCTG,6.26
13,CCGATTAACATCAAAATACCCCTTGATGTTAATCGGGTCTTGATTCGCTTGACGCTGCTG,6.34
14,CCGATTAACATCACTTCCCCCCATGATGTTAATCGGGTCTTGATTCGCTTGACGCTGCTG,4.67
15,CCGATTAACATCAAAATTCCCTGTGATGTTAATCGGGTCTTGATTCGCTTGACGCTGCTG,6.24
16,CCGATTAACATCAGGATGTCCCCTGATGTTAATCGGGTCTTGATTCGCTTGACGCTGCTG,4.5
17,CCGATTAACATCACGCGTCTACCTGATGTTAATCGGGTCTTGATTCGCTTGACGCTGCTG,1.34
18,CCGATTAACATCATGCCCGGGAATGATGTTAATCGGGTCTTGATTCGCTTGACGCTGCTG,1.07
19,CCGATTAACATCACGGGAATGCCTGATGTTAATCGGGTCTTGATTCGCTTGACGCTGCTG,1.33
20,CCGATTAACATCAAACCCCCCCATGATGTTAATCGGGTCTTGATTCGCTTGACGCTGCTG,4.41

row,Sequence,binding signal [z-score]
1,CCGATTAACATCAAGGGAATTCCTGATGTTAATCGGGTCTTGATTCGCTTGACGCTGCTG,6.53
2,CCGATTAACATCAGGGCACCCCCTGATGTTAATCGGGTCTTGATTCGCTTGACGCTGCTG,3.83
3,CCGATTAACATCAAGGGGGAGGGTGATGTTAATCGGGTCTTGATTCGCTTGACGCTGCTG,3.99
4,CCGATTAACATCAAAAAAACACCTGATGTTAATCGGGTCTTGATTCGCTTGACGCTGCTG,5.3
5,CCGATTAACATCAGGGGGGATACTGATGTTAATCGGGTCTTGATTCGCTTGACGCTGCTG,4.8
6,CCGATTAACATCAGGAACTCCCCTGATGTTAATCGGGTCTTGATTCGCTTGACGCTGCTG,5.51
7,CCGATTAACATCACCCCCTCCCCTGATGTTAATCGGGTCTTGATTCGCTTGACGCTGCTG,3.78
8,CCGATTAACATCAAAATAGCCCCTGATGTTAATCGGGTCTTGATTCGCTTGACGCTGCTG,5.05
9,CCGATTAACATCAAACGTTCCCCTGATGTTAATCGGGTCTTGATTCGCTTGACGCTGCTG,6.33
10,CCGATTAACATCAAAAAATCCCTTGATGTTAATCGGGTCTTGATTCGCTTGACGCTGCTG,5.87
11,CCGATTAACATCAGAGATCCCCCTGATGTTAATCGGGTCTTGATTCGCTTGACGCTGCTG,6.44
12,CCGATTAACATCAGATTTACCGCTGATGTTAATCGGGTCTTGATTCGCTTGACGCTGCTG,1.31
13,CCGATTAACATCAGAAATTACCCTGATGTTAATCGGGTCTTGATTCGCTTGACGCTGCTG,5.41
14,CCGATTAACATCAGACAACCCCCTGATGTTAATCGGGTCTTGATTCGCTTGACGCTGCTG,4.56
15,CCGATTAACATCAAAAGCCCCCTTGATGTTAATCGGGTCTTGATTCGCTTGACGCTGCTG,5.65
16,CCGATTAACATCAAGGGGGGTTATGATGTTAATCGGGTCTTGATTCGCTTGACGCTGCTG,5.24
17,CCGATTAACATCAAGGGGGGAACTGATGTTAATCGGGTCTTGATTCGCTTGACGCTGCTG,6.05
18,CCGATTAACATCACCAAACCCCCTGATGTTAATCGGGTCTTGATTCGCTTGACGCTGCTG,6.38
19,CCGATTAACATCATAAAAAAAAATGATGTTAATCGGGTCTTGATTCGCTTGACGCTGCTG,1.09
